Laboratory results published in PubChem BioAssay (NCI).
Compounds without any hit were thinned out: in the full panel of roughly 79,000, 15% have a hit. Unmarked numbers belong to inactive results. Calls of active or inactive are those of the source. No stated cut-off is given here; in the data, active means growth inhibition above about 70%; inactive means the rest.

Assays:
[1] = NCI Yeast Anticancer Drug Screen. Data for the rad50 strain (AID 155);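 further: 0% = growth of vehicle-only cultures of the same strain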; conditions: S. cerevisiae rad50 strain growth inhibition; at 50.0 µM; stronger effect = higher value
Outline: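 Genetically altered yeast (DNA repair pathway); compound treatment; growth inhibition vs vehicle ctrl.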

[2] = NCI Yeast Anticancer Drug Screen. Data for the mec2-1 strain (AID 157); conditions: S. cerevisiae mec2-1 strain, at 50.0 µM, stronger effect = higher value
Outline: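 Test agents were screened against the mec2-1 yeast strain, with defined DNA repair or cell cycle alteration. Growth was scored as inhibition against vehicle-only controls.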

[3] = NCI Yeast Anticancer Drug Screen. Data for the sgs1 mgt1 strain (AID 161);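 further: 0% = growth of cultures given vehicle only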; conditions: S. cerevisiae sgs1 mgt1 strain, at 50.0 µM, stronger effect = higher value
Outline: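 Mutant yeast exposed to compound; growth scored against vehicle-only wells.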

[4] = NCI Yeast Anticancer Drug Screen. Data for the cln2 rad14 strain (AID 165);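 further: 0% = growth equal to vehicle treated cultures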; conditions: S. cerevisiae cln2 rad14 strain, at 50.0 µM, stronger effect = higher value
Outline: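 Growth of compound-exposed yeast (cln2 rad14 genotype) measured and expressed as inhibition relative to vehicle.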

[5] = NCI Yeast Anticancer Drug Screen. Data for the bub3 strain (AID 167); conditions: S. cerevisiae bub3 mutant strain, at 50.0 µM, stronger effect = higher value
Outline: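 Yeast carrying a defined mutation is treated with each compound, and growth is compared with that of vehicle-exposed cells to give inhibition.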

[6] = NCI Yeast Anticancer Drug Screen. Data for the mlh1 rad18 strain (AID 175); conditions: S. cerevisiae mlh1 rad18 strain growth inhibition; at 50.0 µM; stronger effect = higher value
Outline: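 In this whole-cell yeast screen, a strain with altered DNA damage repair is challenged with compound, and its growth is measured against matched vehicle-treated controls.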

Row | Structure (SMILES) | growth inhibition [1] | growth inhibition [2] | growth inhibition [3] | growth inhibition [4] | growth inhibition [5] | growth inhibition [6]
1 | O=C(CC/[N+]([O-])=C/c1ccccc1)OCc1ccccc1 | 24.9% | 20.8% | 1.3% | 12% | 21.8% | 52.5%
2 | CN(c1ccccc1Cl)S(=O)(=O)c1ccc([N+](=O)[O-])cc1 | -14.2% | -45.9% | 12.2% | 3.9% | 26.4% | -2.25%
3 | CCN(CC)c1ccc(C=O)cc1 | 6.8% | -11.1% | -36.5% | -6.4% | 13.2% | -11.1%
4 | N#C/C(=C/c1cccs1)c1ccc(Cl)cc1 | -4.6% | -15.2% | -11.8% | -21.1% | -16.1% | 1.85%
5 | O=C(O)c1ccc(S(=O)(=O)c2cccc(Cl)c2)cc1 | 0.85% | 7.8% | 8.65% | -18.7% | -16.1% | 6.45%
6 | CS(=O)(=O)OC1C(OC(=O)c2ccccc2)OC(COC(=O)c2ccccc2)C1OC(=O)c1ccccc1 (configuration not stated) | 14.8% | -13.6% | 4.9% | -28.7% | 9.7% | -13.8%
7 | CC(=O)OC1C(C(O)CO)OC2OC(C)(C)OC21 (configuration not stated) | -10.9% | -14.1% | -14% | -58.8% | -59.5% | -6.25%
8 | NC1=NNC(=O)/C1=C/c1ccccc1 | 16.6% | 5.85% | 0.55% | -17.1% | -10.2% | 22.2%
9 | N/N=C(/C(=O)Nc1cccc(Cl)c1)C(C(=O)c1ccc(O)cc1O)C1OC(=O)c2ccccc21 (configuration not stated) | -17.4% | -14.3% | -8.1% | 0.85% | 6.1% | 20.1%
10 | O=C1C(Cc2ccccc2)CCCC1Cc1ccccc1 (configuration not stated) | -5.25% | 17.3% | -8.05% | -21.5% | -6.4% | 3.35%
11 | C[N+](C)(C)C1(Cc2ccccc2)c2ccccc2-c2ccc(Cl)cc21 (configuration not stated) | 29.1% | 4.85% | 21.2% | -15.8% | -6.8% | 5.9%
12 | CS(=O)(=O)OC12CC3CC(CC(C3)C1)C2 | 7.3% | -9.1% | -11.8% | -26.5% | -0.75% | 5.55%
13 | CC(C)N(C(=O)C1C2CCC(CC2)C1C(=O)N(C(C)C)C(C)C)C(C)C (configuration not stated) | 2.4% | 17.5% | 11.3% | -0.9% | 27.6% | 20.7%
14 | CCCCCCCCCCCCCCOc1ccc2ccccc2c1 | 21.5% | 6.7% | 6.5% | -10.4% | -6.05% | -4%
15 | O=C1/C(=C\c2ccccc2)Cc2cc3c(cc21)OCO3 | 6.1% | 1.85% | -3.55% | -15.9% | 8.95% | -6.45%
16 | C=C1C(=O)OC2C1CCC1(C)CC(Br)C(=O)C(C)C21 (configuration not stated) | 1.7% | -1.1% | 13.9% | 2.1% | -5.85% | -4.65%
17 | C1=C\CCCC/C=C/CC/1 | 1.2% | -4.75% | -13.1% | 5.3% | 0.75% | 10.7%
18 | CC(=O)OC1CCC2(C)C3CCC4(C)C(C(C)CCCC(C)C)CCC4C3CC(=O)C23CC13 (configuration not stated) | 32% | -3.85% | 13.2% | 6.9% | -6.3% | 17.9%
19 | OCCn1nnc2ccccc21 | -0.55% | -2% | -4.35% | 5.35% | 1.7% | -3.7%
20 | O=c1cc[nH]c2cc(C(F)(F)F)ccc12 | -26.4% | -39% | -16.7% | 10.1% | -25.9% | -34%
21 | CCC/C=C(\CC)COC(=O)Nc1ccccc1 | -1.15% | -19.6% | -9.55% | -47.9% | -31.1% | -1.75%

Row | Structure (SMILES) | growth inhibition [1] | growth inhibition [2] | growth inhibition [3] | growth inhibition [4] | growth inhibition [5] | growth inhibition [6]
22 | NC(=O)Oc1cccc(OC(N)=O)c1 | 8.95% | -6.25% | 13.9% | 3.8% | 18.8% | 13.6%
23 | O=C1OCCC1n1cc(F)c(=O)[nH]c1=O (configuration not stated) | 3.15% | -5.3% | -3.45% | -39% | -20.2% | -2%
24 | COC(=O)CC#N | -13.3% | 4.9% | 10.1% | -2.75% | -1.2% | -13.3%
25 | Fc1cccc(CSc2cnnc(SCc3cccc(F)c3)c2SCc2cccc(F)c2)c1 | -14.8% | -7.1% | -13.7% | 14.6% | -10.8% | -32%
26 | COC1=C(C)C(=O)C2=C(C1=O)C1C3CC4=C(C(=O)C(OC)=C(C)C4=O)C(CNC(=O)C(C)O)N3C(C#N)C(C2)N1C (configuration not stated) | 15.9% | 0.85% | 8.9% | 32.8% | -3.45% | 41.5%
27 | S=C=Nc1ccc(CSc2nc3ccccc3[nH]2)cc1 | 0.8% | -9.25% | 12.8% | 2.4% | 9.4% | -11.2%
28 | CC(O)CCCCC(O)CCC[C@H](O)[C@H]1CCC([C@H]2CCC([C@@H](O)CCCCCCCCCCCCC3=C[C@H](C)OC3=O)O2)O1 (some centres not stated) | 40.9% | 29.1% | 71.2% (active) | 85.5% (active) | -16.7% | 81.7% (active)
29 | CCOC(=O)C1=[N+]([O-])OC2=C(O)CCCC21 (configuration not stated) | 5.7% | 2.25% | 9.05% | -8.85% | 2.4% | -19.3%
30 | CN(C)c1ccc(C=C(c2ccc(N)cc2)c2ccc(N)cc2)cc1 | 9.25% | -1.05% | 24.3% | -0.6% | 52.4% | 20.6%
31 | COc1ccc2nccc(NCCCN3CCN(CCCNc4ccnc5ccc(OC)cc45)CC3)c2c1 | 15.8% | 1% | 32.8% | -6.2% | 48.5% | -26.9%
32 | CNC(=S)/C(C(C)=O)=C(\C)Nc1ccccc1 | -0.95% | -5.55% | -8.05% | -32.1% | -14.6% | 15.2%
33 | COCOC(C)=O | -9.1% | -6.4% | 3.7% | 0.5% | -12.4% | 1.4%
34 | CC(=O)C1=CCC(C(C)C)C1 (configuration not stated) | 4.2% | -0.9% | -1.2% | -1.3% | 17.1% | 2%
35 | BrCCCOc1ccccc1Br | 14.6% | -11.2% | 1.6% | -32.1% | 4.2% | 14.2%
36 | CSc1nc(-c2ccc(Cl)cc2)c(C#N)c(=O)n1C1OC(COC(C)=O)C(OC(C)=O)C(OC(C)=O)C1OC(C)=O (configuration not stated) | -0.55% | -5.75% | 16.6% | 21.2% | -36% | 23.2%
37 | COc1cc(/C=C/C(=O)OCCc2ccccc2)ccc1O | 74.8% (active) | 82% (active) | 90.2% (active) | 89% (active) | 90.1% (active) | 61%
38 | CC(C)=CCc1c(O)ccc2ccc(=O)oc12 | 21.6% | 20.1% | 10.2% | 17.9% | 7.3% | 29.4%
39 | CC1=Nc2c([nH]c(=S)[nH]c2=O)NC(c2c(Cl)cccc2Cl)C1 (configuration not stated) | 3.9% | 11.6% | 14.2% | -4.5% | -4.5% | 34.6%
40 | O=[N+]([O-])c1ccc(-c2csc3nc(-c4ccccc4)nn23)cc1 | -0.5% | -31.2% | -29.9% | 10.4% | -28.2% | -23.2%
41 | Nc1nc(N)c(NC(=O)CCCO)c(=O)[nH]1 | -3.95% | -2.35% | -13.3% | 6.8% | -23.8% | -53%
42 | CCOC(C)(OCC)c1ccccc1 | -9.15% | 20.6% | -2.1% | 23.5% | 8.55% | 29.4%
